Source: PubChem BioAssay (Tox21)
Results filed as inconclusive are left out. Activity calls are given as the source filed them. Unless noted, calls come from the whole dose curve; as a rule, active = well fitted curve in the direction sought with a large enough effect in the repeat runs; inconclusive = weak or mixed curves; inactive = no such curve, though single readings can be large; an effect the other way counts as inactive or inconclusive.

Legend:
[1] = qHTS assay to identify small molecule agonists of the hypoxia (HIF-1) signaling pathway - cell viability counter screen (AID 1224844; calls by dose curve; note: nearly all actives have a fitted effect of over 50% in size)
Procedure, shortened: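 In this counter screen, HRE-bla ME-180 cell viability after 17 hrs of compound exposure at 37C was read by CellTiter-Glo luminescence, multiplexed with the beta-lactamase reporter measurement.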

[2] = qHTS assay to identify small molecule agonists of H2AX (AID 1224845; active = well fitted activation curve with a large enough effect in the signal ratio in the repeat runs, not every such curve was filed as active; the % refers to the signal ratio)
Procedure, shortened: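 Phospho-H2AX Ser139 measured by HTRF (ex 320 nm; em 665 and 620 nm) after 24 hr antibody incubation. Compounds, 15 concentrations, 0.76% DMSO, were applied to CHO-K1 cells for 3hr at 37C before lysis.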

[3] = qHTS assay to identify small molecule agonists of the hypoxia (HIF-1) signaling pathway (AID 1224846; active = well fitted activation curve with a large enough effect in the signal ratio in the repeat runs, not every such curve was filed as active; the % refers to the signal ratio)
Procedure, shortened: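 ME-180 HRE-bla reporter cells; compounds in DMSO, 17 h at 37C; read-out beta-lactamase via CCF4-AM FRET.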

[4] = qHTS assay to identify small molecule agonists of H2AX - cell viability counter screen (AID 1224847; calls by dose curve; note: nearly all actives have a fitted effect of over 30% in size; note: potency is the fitted concentration of half-maximal effect;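 for activity change, negative = cytotoxicity: wild-type CHO-K1 cells; top concentration of the series differs between compounds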)
Procedure, shortened: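 After overnight plating of 1000 CHO-K1 cells per well, a 15-concentration compound series was applied for 3 hr at 37C. Luminescence from CellTiter-Glo, read following 30 min at room temperature, reflected cell viability.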

[5] = qHTS RealTime-Glo MT Cell Viability Assay in HepG2 cells - 24 hour (AID 1224867); note: nearly all actives have a fitted effect of over 50% in size
Procedure, shortened: (§1)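 HepG2 cells were seeded at 600 cells/well together with NanoLuc luciferase and a cell-permeant prosubstrate, preincubated 5 h at 37 C/5% CO2, then pin-dosed with compounds in DMSO. Nonlytic luminescence from viable cells was read at each time point.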

[6] = qHTS RealTime-Glo MT Cell Viability Assay in HEK293 cells - 32 hour (AID 1224868); note: nearly all actives have a fitted effect of over 50% in size; note: potency is the fitted concentration of half-maximal effect; for activity change, negative = cytotoxic: top concentration of the series differs between compounds
Procedure, shortened: (§2)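 HEK293 cells were seeded at 600 cells/well together with NanoLuc luciferase and cell-permeant prosubstrate, preincubated 5 h at 37 C/5% CO2, then given compound in DMSO by pintool. Luminescence from viable-cell prosubstrate reduction was read repeatedly over 40 h.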

[7] = A CellTox Green Cytotoxicity Assay to monitor cytotoxicity in HEK293 cells - 0 hour (AID 1224869); note: nearly all actives have a fitted effect of over 50% in size
Procedure, shortened: (§3)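 Real-time, in one plate: 600 HEK293 cells/well with dead-cell DNA dye, pinned compound after 5 h, 37 C incubation over 40 h; viable cells give no appreciable fluorescence.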

[8] = A CellTox Green Cytotoxicity Assay to monitor cytotoxicity in HEK293 cells - 40 hour (AID 1224871); note: nearly all actives have a fitted effect of over 45% in size
Procedure, shortened: as §3

[9] = qHTS RealTime-Glo MT Cell Viability Assay in HepG2 cells - 8 hour (AID 1224873); note: nearly all actives have a fitted effect of over 55% in size
Procedure, shortened: (§4)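 Real-time viability: cells seeded at 600 per well together with NanoLuc and cell-permeant prosubstrate, compounds added after 5 h incubation. Luminescence tracked at 0, 8, 16, 24, 32 and 40 h of exposure.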

[10] = qHTS RealTime-Glo MT Cell Viability Assay in HEK293 cells - 40 hour (AID 1224874); details: RealTime-Glo luminescence; max response: active compounds read low; note: nearly all actives have a fitted effect of over 50% in size; note: potency is the fitted concentration of half-maximal effect
Procedure, shortened: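 Kinetic, non-lysing viability readout. Seed HEK293 (600/well) with reagent, incubate 5 h at 37 C/5% CO2, pin 23 nL compound in DMSO, incubate at 37 C, read luminescence at 0, 8, 16, 24, 32, 40 h.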

[11] = A CellTox Green Cytotoxicity Assay to monitor cytotoxicity in HEK293 cells - 24 hour (AID 1224875); note: nearly all actives have a fitted effect of over 45% in size
Procedure, shortened: as §3

[12] = A CellTox Green Cytotoxicity Assay to monitor cytotoxicity in HepG2 cells - 16 hour (AID 1224876); note: nearly all actives have a fitted effect of over 45% in size
Procedure, shortened: (§5)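 Cytotoxicity was tracked as dead-cell DNA fluorescence in HepG2 cells treated with test compounds at 37 C; each time-point value comes from one kinetic series spanning 0, 8, 16, 24, 32 and 40 h.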

[13] = qHTS RealTime-Glo MT Cell Viability Assay in HepG2 cells - 32 hour (AID 1224877); note: nearly all actives have a fitted effect of over 55% in size
Procedure, shortened: as §1

[14] = A CellTox Green Cytotoxicity Assay to monitor cytotoxicity in HepG2 cells - 24 hour (AID 1224878); note: nearly all actives have a fitted effect of over 45% in size; note: potency is the fitted concentration of half-maximal effect
Procedure, shortened: as §5

[15] = A CellTox Green Cytotoxicity Assay to monitor cytotoxicity in HepG2 cells - 40 hour (AID 1224879); note: nearly all actives have a fitted effect of over 40% in size; note: potency is the fitted concentration of half-maximal effect
Procedure, shortened: as §5

[16] = qHTS RealTime-Glo MT Cell Viability Assay in HepG2 cells - 40 hour (AID 1224870); note: nearly all actives have a fitted effect of over 50% in size
Procedure, shortened: as §4

[17] = qHTS RealTime-Glo MT Cell Viability Assay in HEK293 cells - 16 hour (AID 1224872); note: nearly all actives have a fitted effect of over 50% in size; note: potency is the fitted concentration of half-maximal effect; for activity change, negative = cytotoxicity: top concentration of the series differs between compounds
Procedure, shortened: as §2

[18] = biological target: Thyrotropin receptor (Homo sapiens) (UniProt P16473); experiment: qHTS assay to identify small molecule agonists of the thyroid stimulating hormone receptor (TSHR) signaling pathway (AID 1224843; calls by dose curve; note: nearly all actives have a fitted effect of over 45% in size)
Procedure, shortened: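 Agonist activity read as cAMP rise via d2/cryptate HTRF competition, 1 h room-temperature detection, in HEK293 cells expressing TSHR. Fifteen-point titrations, each run in triplicate, with a 30 min room-temperature incubation beforehand.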

[19] = qHTS assay to identify small molecule antagonists of the estrogen related receptor (ERR) signaling pathway from Tox21 library (AID 1224848); note: nearly all actives have a fitted effect of over 50% in size; note: potency is the fitted concentration of half-maximal effect
Procedure, shortened: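 Luciferase luminescence (ONE-Glo, 30 min room temperature) was the read-out. Cells of the NTP-supplied ERR line, 2,000 per well, were given 6 h at 37 C before compound addition in DMSO and 18 h exposure at 37 C.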

[20] = qHTS assay to identify small molecule agonists of the estrogen related receptor (ERR) signaling pathway from Tox21 library (AID 1224849; calls by dose curve; note: nearly all actives have a fitted effect of over 15% in size); details: ERR reporter cell line, ONE-Glo luciferase, 18 h; at 92.4 µM (top of the series) unless noted
Procedure, shortened: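 Luciferase activity in ERR pathway reporter cells served as the agonist readout; exposure lasted 18 h at 37 C, with ONE-Glo detection after 30 min at room temperature.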
% is set by controls: 0 for no effect and ±100 for the full control effect.

Thyrotropin receptor (Homo sapiens), sequence (P16473 whole entry, looked up): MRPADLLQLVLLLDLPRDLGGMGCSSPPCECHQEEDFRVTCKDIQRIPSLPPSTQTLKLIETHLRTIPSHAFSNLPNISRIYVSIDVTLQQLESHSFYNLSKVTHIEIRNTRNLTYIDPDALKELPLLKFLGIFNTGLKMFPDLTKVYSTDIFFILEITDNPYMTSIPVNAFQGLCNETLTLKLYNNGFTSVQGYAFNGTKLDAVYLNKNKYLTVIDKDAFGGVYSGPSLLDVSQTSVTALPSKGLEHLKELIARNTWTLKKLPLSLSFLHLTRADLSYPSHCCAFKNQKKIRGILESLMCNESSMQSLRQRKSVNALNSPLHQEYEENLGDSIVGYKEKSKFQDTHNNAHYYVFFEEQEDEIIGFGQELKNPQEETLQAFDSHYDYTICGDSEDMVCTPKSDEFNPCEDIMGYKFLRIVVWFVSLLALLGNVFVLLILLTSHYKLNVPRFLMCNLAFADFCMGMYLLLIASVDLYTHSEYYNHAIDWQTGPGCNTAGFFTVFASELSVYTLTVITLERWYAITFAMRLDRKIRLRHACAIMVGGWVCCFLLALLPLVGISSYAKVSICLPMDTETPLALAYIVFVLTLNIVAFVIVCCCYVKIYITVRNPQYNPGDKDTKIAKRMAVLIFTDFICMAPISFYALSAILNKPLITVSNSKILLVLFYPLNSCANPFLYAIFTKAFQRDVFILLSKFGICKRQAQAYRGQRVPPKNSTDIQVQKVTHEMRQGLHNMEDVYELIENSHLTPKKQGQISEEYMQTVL

C(=C(c1ccccc1)c1ccccc1)c1ccccc1
active: Potency [4] 80 µM
inactive: Potency [1] | outcome [2] | outcome [3] | outcome [5] | Potency [6] | Potency [7] | Potency [8] | outcome [9] | max response [10] 7.28% | Potency [11] | Potency [12] | Potency [13] | Potency [14] | Potency [15]

[O-][N+](=Nc1ccccc1)c1ccccc1
inactive: Potency [1] | outcome [2] | outcome [3] | Potency [4] | outcome [5] | Potency [6] | Potency [7] | Potency [16] | Potency [17] | outcome [9] | max response [10] -1.34% | Potency [12] | Potency [13] | Potency [14] | Potency [15]

C=C(C)C(=O)OCCCCCCCCCCCCCCCCCC
inactive: activation [18] -1.44% [at 19 µM] | activation [3] -0.144% [at 15.8 µM] | activity change, negative = cytotoxicity [4] 1.51% [at 31.6 µM] | activity change, negative = cytotoxicity [5] 4.54% [at 15.8 µM] | activity change, negative = cytotoxic [6] 4.26% [at 15.8 µM] | cytotoxicity [7] 2.77% [at 15.8 µM] | activity change, negative = cytotoxic [16] 13.1% [at 15.8 µM] | cytotoxicity increase [8] 0.266% [at 15.8 µM] | activity change, negative = cytotoxicity [17] 9.27% [at 15.8 µM] | max response [10] 3.5% | activity change [11] 0.0651% [at 15.8 µM, active compounds read high] | cytotoxicity increase [12] 3.12% [at 15.8 µM] | cytotoxicity [14] -0.0576% [at 15.8 µM] | cytotoxicity increase [15] 2.24% [at 15.8 µM]

c1cc(CN2CCCCC2)cc(OCCCNc2nc3ccccc3s2)c1
inactive: outcome [18] | outcome [2] | outcome [3] | activity change, positive = activation [20] -31.8% [at 42.5 µM] | Potency [7] | Potency [8] | outcome [9]
active: Potency [19] 23.7 µM | Potency [6] 9.52 µM | Potency [17] 9.52 µM | Potency [10] 9.52 µM | Potency [14] 26.8 µM | Potency [15] 23.9 µM

CNC(=O)c1c(I)c(NC(=O)CCCCC(=O)Nc2c(I)c(C(=O)O)c(I)c(C(=O)NC)c2I)c(I)c(C(=O)O)c1I
inactive: Potency [1] | outcome [2] | outcome [3] | Potency [4] | Potency [19] | activity change, positive = activation [20] 8.83% [at 42.5 µM] | outcome [5] | Potency [6] | Potency [7] | Potency [16] | Potency [8] | outcome [9] | max response [10] -0.381% | Potency [12] | Potency [13] | Potency [14] | Potency [15]

CC(=O)OC(C)(C)C
inactive: Potency [1] | outcome [2] | outcome [3] | Potency [4] | Potency [19] | activity change, positive = activation [20] 0.24% | outcome [5] | Potency [7] | Potency [16] | Potency [8] | Potency [17] | max response [10] 8.31% | Potency [11] | Potency [12] | Potency [13] | Potency [14] | Potency [15]

Cc1cc(C)c(NC(=O)CN(CC(=O)O)CC(=O)O)c(C)c1Br
inactive: Potency [1] | outcome [2] | outcome [3] | Potency [4] | outcome [5] | Potency [6] | Potency [7] | Potency [8] | Potency [17] | outcome [9] | max response [10] -1.32% | Potency [11] | Potency [12] | Potency [13] | Potency [14] | Potency [15]

OC1OC[C@@H](O)[C@H](O)[C@H]1O (stereo partly drawn)
inactive: Potency [1] | outcome [2] | outcome [3] | Potency [4] | outcome [5] | Potency [6] | Potency [7] | Potency [16] | Potency [8] | Potency [17] | outcome [9] | max response [10] 0.611% | Potency [11] | Potency [12] | Potency [13] | Potency [14] | Potency [15]

CN1[C@@H]2CC[C@H]1CC(NC(=O)n1c(=O)[nH]c3ccccc31)C2 (stereo partly drawn)
inactive: Potency [1] | outcome [2] | outcome [3] | Potency [4] | Potency [19] | activity change, positive = activation [20] 7.7% [at 42.5 µM] | outcome [5] | Potency [6] | Potency [7] | Potency [16] | Potency [8] | Potency [17] | outcome [9] | max response [10] -2.86% | Potency [11] | Potency [12] | Potency [13] | Potency [14] | Potency [15]

C1COCCO1
inactive: Potency [1] | outcome [2] | outcome [3] | Potency [4] | Potency [19] | activity change, positive = activation [20] 5.15% | outcome [5] | Potency [6] | Potency [7] | Potency [16] | Potency [8] | Potency [17] | outcome [9] | max response [10] 4.29% | Potency [11] | Potency [12] | Potency [13] | Potency [14] | Potency [15]

C#CC(O)CCCCC (stereo not drawn)
inactive: outcome [18] | outcome [2] | outcome [3] | Potency [4] | outcome [5] | Potency [6] | Potency [8] | Potency [17] | outcome [9] | max response [10] 8.88% | Potency [11] | Potency [12] | Potency [13] | Potency [14] | Potency [15]

COc1cccc(OC)c1
inactive: outcome [18] | outcome [2] | outcome [3] | outcome [5] | Potency [6] | Potency [7] | Potency [16] | Potency [8] | Potency [17] | max response [10] 0.816% | Potency [12] | Potency [13] | Potency [14] | Potency [15]

CCC(C)(C)C1CCC(OC)CC1 (stereo not drawn)
inactive: outcome [18] | outcome [2] | Potency [4] | Potency [19] | activity change, positive = activation [20] -1.91% | outcome [5] | Potency [6] | Potency [8] | outcome [9] | max response [10] 21.9% | Potency [11] | Potency [12] | Potency [13] | Potency [14] | Potency [15]

O=C(O)c1ccccc1S
inactive: outcome [18] | outcome [2] | Potency [4] | outcome [5] | Potency [6] | Potency [7] | Potency [16] | max response [10] -0.793% | Potency [12] | Potency [14] | Potency [15]

N#CCN(CC#N)CCN(CC#N)CC#N
inactive: outcome [18] | outcome [3] | outcome [5] | Potency [7] | Potency [8] | Potency [17] | outcome [9] | max response [10] 4.6% | Potency [12] | Potency [14] | Potency [15]
